For eight compounds, growth results are on record in PubChem BioAssay (NCI).

Among the test systems are SK-MEL-2 melanoma; EKVX NSCLC; SN12C renal; UO-31 renal; TK-10 renal; ACHN renal; CAKI-1 renal; A498 renal; CCRF-CEM leukemia; SR leukemia; RPMI-8226 leukemia; OVCAR-8 ovarian; OVCAR-5 ovarian; OVCAR-4 ovarian; SK-OV-3 ovarian; IGROV1 ovarian; OVCAR-3 ovarian; HS 578T breast; NCI/ADR-RES ovarian; MOLT-4 leukemia.
Holding throughout (assay): NCI-60 one-dose screen, 48 h (100 = growth as untreated, 0 = no growth, -100 = all killed)
What all share (conditions): 10 µM unless noted

SMILES strings stand for the structures. Compounds without any hit were thinned out: in the full panel of roughly 83,000, 20% have a hit.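 Percent growth is the endpoint: 0 to 100 indicates growth inhibition (40 means 60% inhibition), 0 means no net growth, and negative values indicate cell death.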 Unmarked numbers belong to inactive results. Calls of active or inactive are those of the source. The calls were made as follows: active = growth percent below 10; inactive = the rest.

Regarding `O=C1/C(=C/c2ccc(F)cc2)C=C(c2ccccc2)N1CCc1ccccc1`, the growth in the test on SK-MEL-2 melanoma was 55.5%; in the test with EKVX NSCLC it was 56.9%; with SN12C renal, 58.3%; in the test with UO-31 renal, 51%; in the test with TK-10 renal it was 62.4%; in the test with ACHN renal, 38.6%. Moreover, the growth with CAKI-1 renal was 76%; in the test on A498 renal, 81.3%; in the test on CCRF-CEM leukemia it was 95%; in the test with SR leukemia it was 46.5%; with RPMI-8226 leukemia, 89.3%; in the test with OVCAR-8 ovarian, 45.6%. Moreover, the growth is 78.7% in the test on OVCAR-5 ovarian; 39.3% in the test on OVCAR-4 ovarian; 29.1% in the test on SK-OV-3 ovarian; 62.3% with IGROV1 ovarian; 53.1% in the test with OVCAR-3 ovarian; 42.1% in the test on HS 578T breast. Also, the growth in the test with NCI/ADR-RES ovarian is 58.2%.
As to `O=C(NCCCNc1cc(-c2cn(-c3ccccc3)nc2-c2cccc(O)c2)ccn1)c1ccccc1`, the growth in the test with SK-MEL-2 melanoma was 26.8%; in the test with EKVX NSCLC, 47.6%; with SN12C renal it was 61.1%; with UO-31 renal it was 22.6%; in the test with TK-10 renal, 67.3%; in the test on ACHN renal, 45.8%. The growth with CAKI-1 renal was 37.3%; in the test with A498 renal, 31.1%; with CCRF-CEM leukemia, 36.6%; in the test on SR leukemia it was -25.8% (active); with RPMI-8226 leukemia, -7.45% (active); in the test with OVCAR-8 ovarian it was 27.5%. In addition, the growth is 63.3% in the test on OVCAR-5 ovarian; 38.1% in the test with OVCAR-4 ovarian; 37.7% in the test with SK-OV-3 ovarian; 50.8% with IGROV1 ovarian; 45.8% with OVCAR-3 ovarian; -6.38% (active) in the test on HS 578T breast. Moreover, in the test with NCI/ADR-RES ovarian, the growth is 25.8%.
Regarding `COc1cc2ncn3c(=O)c4c5c(sc4nc3c2cc1OC)CCCC5`, the growth was 91.4% in the test with SK-MEL-2 melanoma; 83.2% in the test on EKVX NSCLC; 109% in the test on SN12C renal; 95.7% with UO-31 renal; 140% in the test on TK-10 renal; 103% in the test on ACHN renal. The growth in the test on CAKI-1 renal was 92.5%; with A498 renal it was 112%; in the test with CCRF-CEM leukemia, 137%; in the test with SR leukemia, 134%; in the test on RPMI-8226 leukemia it was 105%; in the test with OVCAR-8 ovarian it was 107%. For the same compound, the growth was 98.8% with OVCAR-5 ovarian; 92.7% with OVCAR-4 ovarian; 97.5% in the test on SK-OV-3 ovarian; 98.8% in the test on IGROV1 ovarian; 100% with OVCAR-3 ovarian; 94.7% in the test with HS 578T breast. Also, in the test on NCI/ADR-RES ovarian, the growth was 96%.
Consider `O=C(/C=C/c1ccc(Cl)nc1)c1ccc(Cl)cc1Cl`, for which the growth is 106% in the test with SK-MEL-2 melanoma; 97.5% in the test on EKVX NSCLC; 106% in the test on SN12C renal; 89.3% in the test with UO-31 renal; 100% in the test on TK-10 renal; 93.1% in the test on ACHN renal. Also, the growth in the test with CAKI-1 renal was 71.2%; in the test on A498 renal, 88.8%; in the test on CCRF-CEM leukemia, 7% (active); with MOLT-4 leukemia it was 15.9%; in the test on OVCAR-8 ovarian it was 95.6%; with OVCAR-4 ovarian, 87.3%. The growth in the test with SK-OV-3 ovarian is 106%; with IGROV1 ovarian, 96.9%; with OVCAR-3 ovarian, 78.5%; in the test with HS 578T breast it was 110%; in the test with NCI/ADR-RES ovarian, 102%.
Turning to `NC(=S)Nc1cccc(O)c1`, the growth in the test with SK-MEL-2 melanoma was 99.1%; in the test with EKVX NSCLC, 93%; in the test on SN12C renal it was 95.9%; in the test with UO-31 renal it was 80%; in the test on TK-10 renal, 91.8%; in the test with ACHN renal, 90.3%. In addition, the growth with CAKI-1 renal is 90%; in the test on A498 renal, 115%; with CCRF-CEM leukemia, 103%; in the test with SR leukemia, 82.4%; in the test on RPMI-8226 leukemia, 88.5%; in the test on OVCAR-8 ovarian it was 94.2%. For the same compound, the growth in the test with OVCAR-5 ovarian was 96.3%; in the test with OVCAR-4 ovarian, 107%; in the test on SK-OV-3 ovarian, 101%; with IGROV1 ovarian, 98%; with OVCAR-3 ovarian, 110%; in the test on HS 578T breast it was 102%. Further, the growth in the test on NCI/ADR-RES ovarian was 94.2%.
Consider `O=C(Nc1ccccc1)Nc1cccc(Oc2nnc(Cl)c3ccccc23)c1`, for which the growth is 9.53% (active) with SK-MEL-2 melanoma; 30% in the test on EKVX NSCLC; 53.7% with SN12C renal; 34.9% in the test on UO-31 renal; 25.3% with TK-10 renal; 33.9% in the test on ACHN renal. Besides, the growth is 84.4% in the test with CAKI-1 renal; 49.2% with A498 renal; 47.6% in the test with CCRF-CEM leukemia; 18% in the test on SR leukemia; 35.1% with RPMI-8226 leukemia; 15.5% in the test with OVCAR-8 ovarian. Further, the growth is 86.3% in the test on OVCAR-5 ovarian; 0.217% (active) in the test on OVCAR-4 ovarian; -0.5% (active) with SK-OV-3 ovarian; 37.2% in the test with IGROV1 ovarian; 25.4% with OVCAR-3 ovarian; 1.19% (active) in the test with HS 578T breast. The growth with NCI/ADR-RES ovarian is 16.9%.
With `COc1ccc(-c2nc3c(c(=O)n2C(C)=O)C(c2ccc(Cl)cc2)c2sc4c(Cl)cccc4c2O3)cc1` (stereo not drawn), the growth with SK-MEL-2 melanoma is -11.5% (active); in the test with EKVX NSCLC it was 24.6%; in the test with SN12C renal, -35.1% (active); in the test on UO-31 renal it was 6.4% (active); in the test with TK-10 renal, -35.6% (active); in the test with ACHN renal it was 8.98% (active). The growth is -6.4% (active) in the test with CAKI-1 renal; -2.79% (active) in the test with A498 renal; -3.94% (active) with CCRF-CEM leukemia; -11.7% (active) in the test on SR leukemia; 2.22% (active) with RPMI-8226 leukemia; -23% (active) with OVCAR-8 ovarian. Further, the growth is -13.8% (active) in the test with OVCAR-5 ovarian; 24.4% in the test with OVCAR-4 ovarian; -22.6% (active) with SK-OV-3 ovarian; 12.5% in the test on IGROV1 ovarian; -71.4% (active) in the test on OVCAR-3 ovarian; -15.6% (active) in the test with HS 578T breast. In the test with NCI/ADR-RES ovarian, the growth was -4.4% (active).
As for `CC1(C)CC(=O)C2=C(C1)N(c1ccc(OC(F)(F)F)cc1)C(N)=C(C#N)C2c1ccc(Cl)cc1` (stereo not drawn), the growth in the test on SK-MEL-2 melanoma is 90.7%; with EKVX NSCLC, 84.6%; in the test on SN12C renal, 80%; in the test on UO-31 renal it was 89.9%; in the test with TK-10 renal, 89.7%; in the test on ACHN renal, 71.4%. Moreover, the growth in the test on CAKI-1 renal was 60.8%; in the test with A498 renal it was 94.4%; with CCRF-CEM leukemia it was 96.5%; in the test with MOLT-4 leukemia it was 95.4%; in the test with OVCAR-8 ovarian, 56.2%; in the test on OVCAR-4 ovarian, 85%. In addition, the growth in the test on SK-OV-3 ovarian is 62.7%; with IGROV1 ovarian, 90.3%; in the test on OVCAR-3 ovarian, 94.5%; in the test with HS 578T breast, 65.5%; in the test with NCI/ADR-RES ovarian it was 87.6%.
